Screens as filed in PubChem BioAssay.
TDP1 cell CPT: qHTS for Inhibitors of human tyrosyl-DNA phosphodiesterase 1 (TDP1): qHTS in cells in presence of CPT; chicken DT40 Tdp1-/-;hTDP1 cells + 20 nM CPT, ATP luminescence, 48 h; 420,000 tested, 12% active; Potency, µM (titrated, usually from 46.2 µM), without a hit: top-dose activity change, negative = growth inhibition, hits mostly inhibitors; note: potency is the fitted concentration of half-maximal effect; % is set by controls: 0 for no effect and ±100 for the full control effect; nearly all actives have a fitted effect of over 55% in size
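Chicken DT40 Tdp1-/- cells stably complemented with human TDP1 were seeded at 400 cells/well in medium containing 20 nM camptothecin, exposed to pin-transferred compounds, and grown at 37 °C for at least 48 hr. Viability was read as ATP luminescence.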
SW480 rereplic: A quantitative high throughput screen for small molecules that induce DNA re-replication in SW480 colon adenocarcinoma cells; AID 624297, 2012; Potency, µM (titrated, usually from 46.1 µM), for inactives: at the top dose re-replication activation, actives largely listed as activators; SW480 DNA re-replication, Hoechst DNA content imaging, 48 h; 340,000 tested, 1.8% active; note: potency is the fitted concentration of half-maximal effect; % of control where 0% means no effect; nearly all actives have a fitted effect of over 55% in size
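250 cells/well; 23 nL cpd via pin tool; 48 hr, 37 C, 5% CO2; Hoechst 40 min; imager read of total nuclear intensity, ex 405/em 500-530 nm.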
IL1B secr inh: qHTS for Inhibitors of Inflammasome Signaling: IL-1-beta AlphaLISA Primary Screen; THP-1 LPS/ATP IL-1B secretion, AlphaLISA, 16 h; active compounds read low; activity change, % at 57.5 µM; 360,000 tested, 4.7% active; AID 743279, 2014; in the data active = activity change below about -50%; inconclusive = mostly about -30% to -49%; note: % is set by controls: 0 for no effect and ±100 for the full control effect
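THP-1 cells pretreated 1 hr with compounds (up to 57.5 uM final), then stimulated with LPS (250 ng/mL final) plus ATP (1.25 mM final); secreted IL-1B measured by AlphaLISA after 16 hr, decreased signal indicating inhibition.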
MCF10A rereplic: A quantitative high throughput screen for small molecules that induce DNA re-replication in MCF 10a normal breast cells; MCF 10A DNA re-replication, Hoechst nuclear intensity, 48 h; Potency, µM (top dose mostly 46.1 µM), inactives show top-dose activity, positive = re-replication, most hits filed as activators; 350,000 tested, 2.9% active; AID 624296, 2012; note: potency is the fitted concentration of half-maximal effect; % of control where 0% means no effect; nearly all actives have a fitted effect of over 50% in size
DT40 TDP1 no CPT: qHTS for Inhibitors of human tyrosyl-DNA phosphodiesterase 1 (TDP1): qHTS in cells in absence of CPT; DT40 Tdp1-/- hTDP1 cells, no CPT, ATP luminescence, 48 h; Potency, µM (titrated, usually from 46.2 µM), for the others: top-dose activity change, negative = growth inhibition, most hits filed as inhibitors; 420,000 tested, 15% active; note: potency is the fitted concentration of half-maximal effect; % is set by controls: 0 for no effect and ±100 for the full control effect; nearly all actives have a fitted effect of over 55% in size
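Compound effects on proliferation are scored in DT40 Tdp1-/-;hTDP1 cells in the absence of CPT. ATP levels (CellTiter-Glo luminescence) are recorded after a ≥48 hr, 37 °C incubation.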
Chronic BCR inh: qHTS Assay to Find Inhibitors of Chronic Active B-Cell Receptor Signaling; ABC-DLBCL IkBa-CBG/CBR reporter, luminescence ratio, 4 h; Potency, µM (highest dose often 46.1 µM), for inactives: top-dose activity change, negative = inhibition, most hits filed as inhibitors; 340,000 tested, 0.05% active; active = well fitted inhibition curve with a large enough effect in the signal ratio, with a control signal flat, not every such curve was filed as active; inconclusive = small, poorly fitted or top-dose-only effect, or effect the other way, or a change in a side signal; the % refers to the signal ratio;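 note: potency is the fitted concentration of half-maximal effect; plate controls were basal doxycycline-induced cells for no effect and cells given 10 µM MG132 for full effect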
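Compounds up to 46 uM were incubated four hours with TMD8 cells whose green CBG68 luciferase is fused to IkappaBalpha; red CBR luminescence normalised the signal, and concentration-effect curves were fitted to fusion, red and ratio data.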
* hit, by the source's call. Shown are actives, neighbours in structure and some others; about 19% of the full set was active somewhere. Unless noted, calls come from the whole dose curve; as a rule, active = well fitted curve in the direction sought with a large enough effect; inconclusive = small, poorly fitted or top-dose-only effect, or another doubt; inactive = no such curve, though single readings can be large; an effect the other way counts as inactive or inconclusive.

How did CCc1nn(CC(=O)NC(C)C)c(=O)c2cc3cc(F)ccc3n12 do in these assays?
TDP1 cell CPT: 6%; DT40 TDP1 no CPT: -13%

Results for COc1ccc(C(=O)C2CCCN(Cc3cccn3-c3cccnc3)C2)cc1OC (stereo not drawn) ?
TDP1 cell CPT: 16µM*; SW480 rereplic: 20%; IL1B secr inh: 0; MCF10A rereplic: -13%; DT40 TDP1 no CPT: 15µM*; Chronic BCR inh: 0%

What do the screens show for `CN(C)C(CN1C(=O)C2CC=CCC2C1=O)c1cn(C)c2ccccc12` (stereo not drawn)?
TDP1 cell CPT: -21%; SW480 rereplic: 4.1µM*; IL1B secr inh: 11; MCF10A rereplic: -1%; DT40 TDP1 no CPT: -25%; Chronic BCR inh: -2%

Results for Cc1cc(C)c2oc(C(=O)Nc3c(C)n(C)n(-c4ccccc4)c3=O)cc(=O)c2c1 ?
TDP1 cell CPT: 1%; DT40 TDP1 no CPT: -10%

What do the screens show for `CN(CC(=O)NCc1cccs1)CC(=O)Nc1ccccc1Cl`?
TDP1 cell CPT: 0%; IL1B secr inh: 1; DT40 TDP1 no CPT: -13%

How did CCC(=O)N1CCc2cc(S(=O)(=O)CCC(=O)Nc3ccc(OC(F)(F)F)cc3)ccc21 do in these assays?
TDP1 cell CPT: 23µM*; DT40 TDP1 no CPT: 23µM*

What do the screens show for `CCNC(=S)/C(=C(/[O-])c1ccc([N+](=O)[O-])cc1)[n+]1ccccc1`?
TDP1 cell CPT: inconclusive; SW480 rereplic: -5%; IL1B secr inh: -29; MCF10A rereplic: -7%; DT40 TDP1 no CPT: inconclusive; Chronic BCR inh: 7%

What do the screens show for `Cc1[nH]c2ccccc2c1C(=O)COC(=O)c1c(-c2ccccc2Cl)noc1C`?
TDP1 cell CPT: inconclusive; SW480 rereplic: 2%; IL1B secr inh: inconclusive; MCF10A rereplic: inconclusive; DT40 TDP1 no CPT: inconclusive; Chronic BCR inh: inconclusive

What do the screens show for `COc1ccccc1NC(=O)c1cc2c(CO)cnc(C)c2oc1=Nc1cc(OC)c(OC)c(OC)c1`?
TDP1 cell CPT: 1%; SW480 rereplic: 0%; IL1B secr inh: 57; MCF10A rereplic: 0%; DT40 TDP1 no CPT: -11%; Chronic BCR inh: 5%

What do the screens show for `Cc1ccc(OCCOC(=O)c2cccc(S(=O)(=O)N3CC(C)OC(C)C3)c2)cc1` (stereo not drawn)?
TDP1 cell CPT: inconclusive; SW480 rereplic: -11%; IL1B secr inh: -29; MCF10A rereplic: 2%; DT40 TDP1 no CPT: inconclusive; Chronic BCR inh: -5%

What do the screens show for `CCc1ccc(OCc2ccccc2C(=O)Nc2ccc3nc(C)cc(N)c3c2)cc1`?
TDP1 cell CPT: 5µM*; DT40 TDP1 no CPT: 3.2µM*

Results for O=C(CC1CCCC1)N1CCN(S(=O)(=O)c2c(F)cccc2F)CC1 ?
TDP1 cell CPT: 0%; IL1B secr inh: 91; DT40 TDP1 no CPT: -29%

Results for CCOC(=O)Cn1cc(C(=O)C2CC2)c2ccccc21 ?
TDP1 cell CPT: -2%; SW480 rereplic: -18%; IL1B secr inh: 23; MCF10A rereplic: 5%; DT40 TDP1 no CPT: 0%; Chronic BCR inh: 1%

Results for O=S(=O)(O)NC1CCCCC1 ?
TDP1 cell CPT: 1%; SW480 rereplic: -3%; MCF10A rereplic: 1%; DT40 TDP1 no CPT: -6%

Results for CCc1nc2ccc(C(=O)NCCCN(C)C)cn2c1N(C)CCCc1ccccc1 ?
TDP1 cell CPT: inconclusive; IL1B secr inh: -22; DT40 TDP1 no CPT: inconclusive

What do the screens show for `Cc1ccc(N2CC(NC(=O)C3CCCCC3)CC2=O)cc1C` (stereo not drawn)?
TDP1 cell CPT: -10%; DT40 TDP1 no CPT: -24%; Chronic BCR inh: -8%

What do the screens show for `BrC(=C\c1ccccc1)/C=N/Nc1ccc2nncn2n1`?
TDP1 cell CPT: inconclusive; SW480 rereplic: inconclusive; IL1B secr inh: -86*; MCF10A rereplic: inconclusive; DT40 TDP1 no CPT: inconclusive; Chronic BCR inh: inconclusive

How did O=C(NCC(c1ccco1)N1CCCCC1)c1cccnc1 (stereo not drawn) do in these assays?
TDP1 cell CPT: 9%; SW480 rereplic: 0%; IL1B secr inh: -3; MCF10A rereplic: 0%; DT40 TDP1 no CPT: -11%; Chronic BCR inh: 0%

What do the screens show for `O=C(COc1ccc([N+](=O)[O-])cc1)N1CCN(c2nnc(-c3ccccc3)c3ccccc23)CC1`?
TDP1 cell CPT: 21µM*; SW480 rereplic: -10%; IL1B secr inh: 10; MCF10A rereplic: 6%; DT40 TDP1 no CPT: 8.2µM*; Chronic BCR inh: 2%

What do the screens show for `CCN(CC)c1ccc(S(=O)(=O)N2CCOCC2)cc1NC(=O)CSc1ccccc1`?
TDP1 cell CPT: 16µM*; SW480 rereplic: 28%; IL1B secr inh: -13; MCF10A rereplic: 19%; DT40 TDP1 no CPT: inconclusive; Chronic BCR inh: 6%

What do the screens show for `Cc1csc(SCc2nnc(-c3ccccc3Br)o2)n1`?
TDP1 cell CPT: -26%; SW480 rereplic: -4%; IL1B secr inh: 0; MCF10A rereplic: inconclusive; DT40 TDP1 no CPT: -20%; Chronic BCR inh: -2%

Results for CC(C)c1ccc(/C=C/C(=O)Nc2nncs2)cc1 ?
TDP1 cell CPT: inconclusive; SW480 rereplic: 15%; IL1B secr inh: -6; MCF10A rereplic: 6%; DT40 TDP1 no CPT: 13µM*; Chronic BCR inh: -5%

Results for O=C(c1ccc([N+](=O)[O-])s1)N1CCN(c2ccc(C(F)(F)F)cn2)CC1 ?
TDP1 cell CPT: 13µM*; SW480 rereplic: -27%; IL1B secr inh: 15; MCF10A rereplic: -4%; DT40 TDP1 no CPT: 16µM*; Chronic BCR inh: 3%

How did CCc1ccccc1NC(=O)N1CCCn2nc(C)cc21 do in these assays?
TDP1 cell CPT: 6%; DT40 TDP1 no CPT: -22%

How did Brc1ccc(/C=N/Nc2ncnc3c2cnn3Cc2ccccc2)cc1 do in these assays?
TDP1 cell CPT: 18µM*; SW480 rereplic: -8%; IL1B secr inh: -11; MCF10A rereplic: 0%; DT40 TDP1 no CPT: 15µM*; Chronic BCR inh: 10%
